In the library only some 27% were active in any assay of this set; here they are far more common.
CYP2C9 inhib: human CYP2C9 inhibition | P11712 | CYP2C9 Supersomes, luciferin-H conversion, luminescence | inhibition, % at 5 µM | actives 20% (n = 96,000);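 active = blocking of liver enzyme CYP2C9 beyond about 50% at 5 µM, limit read from the data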
CYP2C9 activ: increases human cytochrome P450 2C9 activity | P11712 | recombinant CYP2C9, luciferin-H conversion, luminescence; active compounds read high; factor 1 = untreated enzyme, 0 = blocked | activation factor at 5 µM | actives 1.4% (n = 96,000);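 active = activation factor of 2 or more for CYP2C9 at a 5 µM dose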;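 also: 0 = sulfaphenazole-blocked wells and 1 = vehicle-only wells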
CYP2C19 inh: inhibitors of human CYP2C19; actives 21% (n = 96,000); P33261; CYP2C19 Supersomes, luciferin-H EGE luminescence, 30 min; inhibition, % at 5 µM;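 active = CYP2C19 inhibition above a set limit at 5 µM in the primary screen, cut at about 50% in these data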;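 also: plate controls were negative control wells for no effect and 2.5 mM tranylcypromine positive control for full effect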
Target sequence (P33261 whole entry, looked up): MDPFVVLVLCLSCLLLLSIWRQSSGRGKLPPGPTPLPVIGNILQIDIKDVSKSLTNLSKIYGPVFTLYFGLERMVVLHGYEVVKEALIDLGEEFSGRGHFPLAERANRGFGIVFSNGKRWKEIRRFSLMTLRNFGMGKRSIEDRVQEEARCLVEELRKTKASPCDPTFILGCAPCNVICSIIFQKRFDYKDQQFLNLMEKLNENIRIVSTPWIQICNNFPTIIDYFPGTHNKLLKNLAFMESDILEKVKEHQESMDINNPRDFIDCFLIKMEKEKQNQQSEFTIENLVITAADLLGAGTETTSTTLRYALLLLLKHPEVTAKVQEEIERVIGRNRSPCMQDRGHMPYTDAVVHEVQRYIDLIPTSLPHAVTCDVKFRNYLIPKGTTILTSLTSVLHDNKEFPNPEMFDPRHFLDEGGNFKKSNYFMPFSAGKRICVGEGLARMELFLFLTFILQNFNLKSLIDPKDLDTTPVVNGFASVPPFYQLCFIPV
sEH activator: soluble epoxide hydrolase (human) activation; actives 0.04% (n = 91,000); activation, % at 2 µM; P34913; purified human sEH enzymatic activity, activator screen; in the data active = activation above about 37%
CYP2C19 act: activators of human cytochrome P450 2C19; P33261; recombinant CYP2C19, luciferin-H EGE luminescence; active compounds read high; 0 = fully inhibited enzyme, 1 = untreated enzyme; activation factor at 5 µM; 96,000 tested, under 10 active; AID 1025;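 active = activation factor of at least 2 at 5 µM in the primary screen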;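 also: 0 = wells with 2.5 mM tranylcypromine and 1 = vehicle-only wells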
sEH inhibitor: blocks human soluble epoxide hydrolase activity; P34913; recombinant human sEH enzymatic activity assay; inhibition, % at 2 µM; actives 0.34% (n = 91,000); AID 707; in the data active = inhibition above about 80%
* hit, by the source's call; . = no result given.

SMILES | CYP2C9 inhib | CYP2C9 activ | CYP2C19 inh | sEH activator | CYP2C19 act | sEH inhibitor
COc1nc(-c2ccc(Cl)cc2)ccc1-c1noc(-c2ccncc2)n1 | . | . | . | -4 | . | 6
CC1CN(c2nc3c(c(=O)[nH]c(=O)n3C)n2Cc2ccccc2F)CC(C)O1 (stereo unspecified) | 19 | 0.8 | 1 | . | 1 | .
CC(C)c1nnc(NC(=O)CCC(=O)NC2CCCCCCC2)s1 | 26 | 0.7 | 5 | 0 | 0.9 | 1
Cc1nnsc1SCCNC(=O)c1ccc(F)cc1 | 22 | 0.8 | 80* | -13 | 0.2 | 15
O=C(CC1NC(=O)NC1=O)Nc1cccc2ccccc12 (stereo unspecified) | 5 | 0.9 | 3 | 2 | 1 | 1
CC1CCCCN1C(=O)Cn1cc(C(=O)c2ccco2)c2ccccc21 (stereo unspecified) | 68* | 0.3 | 83* | 8 | 0.2 | -8
CC(C)OC(=O)CSc1nnc(-c2ccc(Cl)cc2Cl)n1N | 59* | 0.4 | 65* | -9 | 0.3 | 11
COc1ccccc1N1CCN(C(=O)CSc2nc3ccccc3o2)CC1 | 34 | 0.7 | 64* | -8 | 0.4 | 6
Cc1ccccc1NC(=S)NNC(=O)c1csc2c1CCC(C)C2 (stereo unspecified) | 66* | 0.3 | 98* | -4 | 0 | 6
COc1ccccc1Cn1c(=O)c2ccccc2n2c(Sc3ncnc4sccc34)nnc12 | 57* | 0.4 | 61* | . | 0.4 | .
CCOC(=O)CSc1nnc(CNc2cccc(Cl)c2)n1-c1ccccc1 | 27 | 0.7 | 56* | . | 0.4 | .
CCc1c(O)nc(SCC(=O)Nc2ccccc2C)[nH]c1=O | 1 | 1 | -19 | 11 | 1.2 | -5
CC(C)NS(=O)(=O)c1ccc(OCC(=O)Nc2ccccc2F)cc1 | 34 | 0.7 | 15 | 7 | 0.8 | -4
N#Cc1nc(COc2ccccc2)oc1N1CCC(Cc2ccccc2)CC1 | 87* | 0.1 | 55* | -7 | 0.4 | 9
COc1ccc(CNS(=O)(=O)c2cccc(S(=O)(=O)N3CCOCC3)c2)cc1 | 46 | 0.5 | 58* | -4 | 0.4 | 2
FC(F)(F)c1nnc2ccc(-n3ccnc3)nn12 | -1 | 1 | -3 | -12 | 1 | 10
O=C(Cn1nnc(-c2ccccc2)n1)Nc1ccccc1N1CCOCC1 | 74* | 0.3 | 63* | . | 0.4 | .
CCOC(=O)c1cnc2ccccc2c1NCCc1ccc(OC)c(OC)c1 | 83* | 0.2 | 75* | 2 | 0.3 | -4
COc1ccc(S(=O)(=O)NC(C)(C)C)cc1-c1nnc2c3ccccc3c(C)nn12 | 46 | 0.5 | 66* | -10 | 0.3 | 9
COC(=O)c1c(NC(=O)Cc2ccccc2)sc(C)c1C | 24 | 0.8 | 32 | 3 | 0.7 | -1
O=C(NCc1cccnc1)c1cccc2c1C(=O)N(Cc1cccnc1)C2 | 46 | 0.5 | 76* | 11 | 0.2 | -11
CCCCCC(=O)Nc1ccc(S(=O)(=O)Nc2nccnc2OC)cc1 | -6 | 1.1 | -8 | -7 | 1.1 | 5
O=C(CSC1=NCCS1)Nc1ccccc1F | 48 | 0.5 | 79* | -1 | 0.2 | 1
CCC1CCCCN1Cc1ccc(OC)c(C)c1C (stereo unspecified) | 6 | 0.9 | 18 | 0 | 0.8 | -1
CCOC(=O)c1cc2sc(C)cc2n1CC(=O)N1CCOCC1 | -9 | 1.1 | 65* | -9 | 0.3 | 10
SMILES | CYP2C9 inhib | CYP2C9 activ | CYP2C19 inh | sEH activator | CYP2C19 act | sEH inhibitor
CCCNC(=O)CC1Sc2ccccc2NC1=O (stereo unspecified) | -136 | 2.4* | 30 | 7 | 0.7 | -2
CC1(C)CC2CC(C)(CN2C(=O)COC(=O)Cn2[nH]c(=O)c3ccccc3c2=O)C1 (stereo unspecified) | 26 | 0.7 | 32 | -18 | 0.7 | 19
O=C1c2oc3ccccc3c(=O)c2C(c2cccs2)N1CCCN1CCOCC1 (stereo unspecified) | 23 | 0.8 | 2 | 0 | 1 | 0
CC(C)c1noc2ncc(C(=O)c3cc(Cl)cc(Cl)c3O)cc12 | 100* | 0 | 81* | 2 | 0.2 | 0
CC1(C)Cc2c(sc3c2C2=NCCN2C=N3)CS1 | -3 | 1 | -16 | -6 | 1.2 | 7
O=C(CCC1COc2ccccc2O1)NCc1ccco1 (stereo unspecified) | 19 | 0.8 | 17 | -10 | 0.8 | 13
CCCSc1nnc(NC(=O)c2nc(SC)ncc2Cl)s1 | 20 | 0.8 | -17 | -13 | 1.2 | 12
O=C(Nc1ccc(SC(F)F)cc1)c1ccc2nccnc2c1 | 20 | 0.8 | 9 | -75 | 0.9 | 75
c1ccc(-c2nc3nc4ccccc4nc3n2Cc2ccco2)cc1 | 51* | 0.5 | 8 | 8 | 0.9 | -9
C=CCNC(=O)C1CC(=O)N(c2ccc(C)cc2)C1 (stereo unspecified) | -2 | 1 | 33 | . | 0.7 | .
C=C(C)C(=O)OC1(C(F)(F)F)Oc2cc(C)ccc2NC1=O (stereo unspecified) | 39 | 0.6 | 63* | 41* | 0.4 | -41
CCc1nnc(NC(=O)CSc2nnnn2-c2cccc(C(=O)OC)c2)s1 | 68* | 0.3 | 33 | -7 | 0.7 | 7
O=C(CCCn1c(=O)c2sccc2n(Cc2cc(=O)n3ccccc3n2)c1=O)NCc1ccco1 | 66* | 0.3 | 16 | . | 0.8 | .
Cc1c(C(=O)O)sc2ncn(C)c(=O)c12 | 14 | 0.9 | -9 | -3 | 1.1 | -1
Cc1ccc(S(=O)(=O)c2cc3c(=O)n4cccc(C)c4nc3n(CC3CCCO3)c2=N)cc1 (stereo unspecified) | 18 | 0.8 | 9 | . | 0.9 | .
CCOC(=O)c1c(=O)n(O)c2ccc(C)cc2[n+]1[O-] | -18 | 1.2 | -15 | -8 | 1.2 | 7
N#CC1=C(N)SC(N)=C(C#N)C1CCc1ccccc1 | 92* | 0.1 | 85* | -1 | 0.1 | 3
Cc1cnn(C(=S)NCC2CCCO2)c1 (stereo unspecified) | 0 | 1 | 56* | . | 0.4 | .
COc1ccc(C(=O)OCCN2CCOCC2)cc1 | . | . | . | 0 | . | 0
Cc1cccc(-c2nnc(SCCOc3ccc4c(C)cc(=O)oc4c3)o2)c1 | 47 | 0.5 | 41 | 1 | 0.6 | 2
O=C(O)c1ccc(COc2cccc(CO)c2)cc1 | 31 | 0.7 | 86* | 9 | 0.1 | -10
COc1ccc(C(=O)COC(=O)C(CCCCN2C(=O)C3C4C=CC(C4)C3C2=O)N2C(=O)C3C4C=CC(C4)C3C2=O)cc1 (stereo unspecified) | . | . | . | 8 | . | -4
CC(C)CNC(=O)c1cccc(C(=O)NCC(C)C)c1 | 33 | 0.7 | 38 | -13 | 0.6 | 16

Screening data deposited in PubChem BioAssay by several laboratories.
